Experimental data taken from article PMC7862700, “An all-to-all approach to the identification of sequence-specific readers for epigenetic DNA modifications on cytosine”.

Tests used:
Experiment in all cases: DAPPL (digital affinity profiling via proximity ligation, sequencing); 10 mM Tris-HCl pH 7.5, 50 mM NaCl, 1 mM DTT, 4% glycerol, room temperature, 30 min; GST-TFs on glutathione beads, 16-mer random dsDNA library, 0.1% formaldehyde crosslink after washing; high values mean tight binding
[1] = molecular target: T1, FLI1 (Homo sapiens, UniProt Q01543 1-452); settings: protein: recombinant; tags: N-terminal GST; dsDNA, one strand shown
T1 sequence: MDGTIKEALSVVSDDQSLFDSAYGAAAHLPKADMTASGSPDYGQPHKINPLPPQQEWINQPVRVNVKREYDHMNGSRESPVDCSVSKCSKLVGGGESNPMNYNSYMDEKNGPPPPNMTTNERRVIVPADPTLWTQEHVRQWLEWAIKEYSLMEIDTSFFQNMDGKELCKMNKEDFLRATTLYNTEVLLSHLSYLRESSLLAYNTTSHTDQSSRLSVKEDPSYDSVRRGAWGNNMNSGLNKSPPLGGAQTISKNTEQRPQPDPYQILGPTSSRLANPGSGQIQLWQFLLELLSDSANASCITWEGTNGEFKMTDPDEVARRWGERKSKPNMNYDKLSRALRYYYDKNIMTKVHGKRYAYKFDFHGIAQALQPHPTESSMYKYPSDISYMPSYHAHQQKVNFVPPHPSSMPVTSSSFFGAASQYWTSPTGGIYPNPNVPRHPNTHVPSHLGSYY
In short: (§1)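 Sequencing on an Illumina NextSeq500 followed washing, crosslinking with 0.1% formaldehyde, proximity ligation (BsaI/T4 ligase, 1 h, 37 °C) and PCR amplification of pools that had been incubated for 30 min at room temperature with 200 nmole of a random double-stranded 16-mer DNA library in Tris/NaCl/DTT/glycerol buffer. Each pool held DNA-barcoded human transcription factors, expressed in yeast as GST fusions and captured on glutathione beads, plus a tag-only sample. Binding signal is a hexamer's read frequency for a factor divided by its frequency in the tag-only sample.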

[2] = molecular target: T2, ELK1 (Homo sapiens, UniProt P19419 1-428); settings: protein: recombinant; tags: N-terminal GST; dsDNA, one strand shown
T2 sequence: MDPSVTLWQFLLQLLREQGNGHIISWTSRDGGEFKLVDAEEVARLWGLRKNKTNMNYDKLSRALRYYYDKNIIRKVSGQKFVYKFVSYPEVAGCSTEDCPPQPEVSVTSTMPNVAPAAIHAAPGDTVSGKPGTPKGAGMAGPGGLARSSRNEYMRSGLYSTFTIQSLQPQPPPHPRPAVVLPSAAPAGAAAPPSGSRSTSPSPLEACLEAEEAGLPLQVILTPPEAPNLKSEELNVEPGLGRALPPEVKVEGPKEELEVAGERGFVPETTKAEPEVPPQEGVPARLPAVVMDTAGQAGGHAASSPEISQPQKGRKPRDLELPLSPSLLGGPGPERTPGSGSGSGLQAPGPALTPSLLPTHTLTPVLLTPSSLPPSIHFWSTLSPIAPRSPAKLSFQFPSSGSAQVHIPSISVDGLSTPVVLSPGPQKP
In short: as §1

[3] = molecular target: T3, GABPA (Homo sapiens, UniProt Q06546 1-454); settings: protein: recombinant; tags: N-terminal GST; dsDNA, one strand shown
T3 sequence: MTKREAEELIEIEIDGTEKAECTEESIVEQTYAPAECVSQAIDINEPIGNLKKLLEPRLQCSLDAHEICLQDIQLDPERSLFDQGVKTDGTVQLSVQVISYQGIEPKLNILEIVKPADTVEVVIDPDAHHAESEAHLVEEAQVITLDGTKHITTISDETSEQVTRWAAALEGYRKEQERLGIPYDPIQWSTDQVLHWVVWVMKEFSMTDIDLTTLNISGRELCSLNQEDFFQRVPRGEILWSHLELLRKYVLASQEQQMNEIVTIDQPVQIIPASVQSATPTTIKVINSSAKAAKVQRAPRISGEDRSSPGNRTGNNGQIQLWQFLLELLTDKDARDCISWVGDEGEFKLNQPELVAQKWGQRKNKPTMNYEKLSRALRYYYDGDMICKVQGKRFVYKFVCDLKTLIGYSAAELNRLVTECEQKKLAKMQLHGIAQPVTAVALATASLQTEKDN
In short: as §1

[4] = molecular target: T4, ERG (Homo sapiens, UniProt P11308 1-479); settings: protein: recombinant; tags: N-terminal GST; dsDNA, one strand shown
T4 sequence: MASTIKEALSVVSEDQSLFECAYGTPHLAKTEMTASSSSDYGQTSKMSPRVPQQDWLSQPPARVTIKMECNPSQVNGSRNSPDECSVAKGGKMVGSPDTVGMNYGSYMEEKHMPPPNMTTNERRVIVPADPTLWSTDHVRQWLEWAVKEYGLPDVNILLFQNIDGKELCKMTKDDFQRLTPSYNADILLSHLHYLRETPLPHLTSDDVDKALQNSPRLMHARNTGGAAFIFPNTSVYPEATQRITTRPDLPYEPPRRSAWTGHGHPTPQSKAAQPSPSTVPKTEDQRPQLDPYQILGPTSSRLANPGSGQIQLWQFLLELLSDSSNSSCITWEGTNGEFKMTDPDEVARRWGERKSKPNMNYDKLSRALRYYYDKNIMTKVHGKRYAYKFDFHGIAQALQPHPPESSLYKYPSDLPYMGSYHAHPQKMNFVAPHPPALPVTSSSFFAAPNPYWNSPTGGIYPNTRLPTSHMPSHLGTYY
In short: as §1

[5] = molecular target: ELF1 (Homo sapiens, UniProt P32519 1-619); settings: protein: recombinant; tags: N-terminal GST; dsDNA, one strand shown
In short: as §1

[6] = molecular target: T5, EHF (Homo sapiens, UniProt Q9NZC4 1-300); settings: protein: recombinant; tags: N-terminal GST; dsDNA, one strand shown
T5 sequence: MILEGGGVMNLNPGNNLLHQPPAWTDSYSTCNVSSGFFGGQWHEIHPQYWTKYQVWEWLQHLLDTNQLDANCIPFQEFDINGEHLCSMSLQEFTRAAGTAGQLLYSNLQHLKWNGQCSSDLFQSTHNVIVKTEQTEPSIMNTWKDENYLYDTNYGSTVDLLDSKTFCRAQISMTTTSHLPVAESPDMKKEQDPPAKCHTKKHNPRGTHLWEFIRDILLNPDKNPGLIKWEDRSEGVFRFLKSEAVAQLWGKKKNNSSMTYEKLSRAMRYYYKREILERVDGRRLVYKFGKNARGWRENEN
In short: as §1

[7] = molecular target: SPI1 (Homo sapiens, UniProt P17947 1-270); settings: protein: recombinant; tags: N-terminal GST; dsDNA, one strand shown
In short: as §1

[8] = molecular target: SPIB (Homo sapiens, UniProt Q01892 1-262); settings: protein: recombinant; tags: N-terminal GST; dsDNA, one strand shown
In short: as §1

[9] = molecular target: T6, ELK3 (Homo sapiens, UniProt P41970 1-407); settings: protein: recombinant; tags: N-terminal GST; dsDNA, one strand shown
T6 sequence: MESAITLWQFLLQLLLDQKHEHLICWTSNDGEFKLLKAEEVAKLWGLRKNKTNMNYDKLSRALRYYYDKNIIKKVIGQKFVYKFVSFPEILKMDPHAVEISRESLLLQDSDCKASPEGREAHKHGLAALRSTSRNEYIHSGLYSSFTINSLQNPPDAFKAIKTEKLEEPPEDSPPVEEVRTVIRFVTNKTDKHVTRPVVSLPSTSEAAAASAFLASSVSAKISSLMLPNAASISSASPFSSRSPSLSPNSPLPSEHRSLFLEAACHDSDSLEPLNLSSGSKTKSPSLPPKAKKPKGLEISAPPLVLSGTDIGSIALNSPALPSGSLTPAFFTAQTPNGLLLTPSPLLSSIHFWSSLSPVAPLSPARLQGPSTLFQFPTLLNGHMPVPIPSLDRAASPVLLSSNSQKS
In short: as §1

[10] = molecular target: T7, FEV (Homo sapiens, UniProt Q99581 1-238); settings: protein: recombinant; tags: N-terminal GST; dsDNA, one strand shown
T7 sequence: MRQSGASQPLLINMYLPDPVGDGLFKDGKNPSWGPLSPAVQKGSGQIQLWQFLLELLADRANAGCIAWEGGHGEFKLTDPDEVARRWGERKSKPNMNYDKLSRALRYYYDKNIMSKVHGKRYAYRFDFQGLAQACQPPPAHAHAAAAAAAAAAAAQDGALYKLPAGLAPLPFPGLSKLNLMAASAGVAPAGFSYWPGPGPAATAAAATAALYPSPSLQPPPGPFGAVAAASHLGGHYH
In short: as §1

[11] = molecular target: ETV5 (Homo sapiens, UniProt P41161 1-510); settings: protein: recombinant; tags: N-terminal GST; dsDNA, one strand shown
In short: as §1

[12] = molecular target: HSF1 (Homo sapiens, UniProt Q00613 1-529); settings: protein: recombinant; tags: N-terminal GST; chain copies: 3; dsDNA, one strand shown
In short: as §1

[13] = molecular target: T8, SPIC (Homo sapiens, UniProt Q8N5J4 1-248); settings: protein: recombinant; tags: N-terminal GST; dsDNA, one strand shown
T8 sequence: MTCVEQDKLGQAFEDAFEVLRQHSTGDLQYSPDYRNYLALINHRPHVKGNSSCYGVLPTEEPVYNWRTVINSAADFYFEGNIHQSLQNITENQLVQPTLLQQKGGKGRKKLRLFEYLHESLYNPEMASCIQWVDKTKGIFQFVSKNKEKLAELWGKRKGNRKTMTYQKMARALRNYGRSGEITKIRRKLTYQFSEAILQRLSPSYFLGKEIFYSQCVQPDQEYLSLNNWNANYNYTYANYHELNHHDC
In short: as §1

[14] = molecular target: ELF4 (Homo sapiens, UniProt Q99607 1-663); settings: protein: recombinant; tags: N-terminal GST; dsDNA, one strand shown
In short: as §1

[15] = molecular target: T9, ELK4 (Homo sapiens, UniProt P28324-2 1-405); settings: protein: recombinant; tags: N-terminal GST; dsDNA, one strand shown
T9 sequence: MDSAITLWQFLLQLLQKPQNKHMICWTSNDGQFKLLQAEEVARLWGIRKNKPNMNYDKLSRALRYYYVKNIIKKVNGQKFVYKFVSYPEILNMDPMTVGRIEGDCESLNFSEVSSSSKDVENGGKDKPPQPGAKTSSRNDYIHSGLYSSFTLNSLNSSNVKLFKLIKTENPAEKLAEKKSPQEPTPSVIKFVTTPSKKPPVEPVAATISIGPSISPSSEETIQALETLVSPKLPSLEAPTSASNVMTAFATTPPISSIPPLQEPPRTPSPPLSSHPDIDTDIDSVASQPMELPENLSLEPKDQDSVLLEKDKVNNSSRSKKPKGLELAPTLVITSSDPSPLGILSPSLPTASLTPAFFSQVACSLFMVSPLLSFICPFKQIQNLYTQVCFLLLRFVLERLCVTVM
In short: as §1

[16] = molecular target: T10, ETV2 (Homo sapiens, UniProt O00321 1-342); settings: protein: recombinant; tags: N-terminal GST; dsDNA, one strand shown
T10 sequence: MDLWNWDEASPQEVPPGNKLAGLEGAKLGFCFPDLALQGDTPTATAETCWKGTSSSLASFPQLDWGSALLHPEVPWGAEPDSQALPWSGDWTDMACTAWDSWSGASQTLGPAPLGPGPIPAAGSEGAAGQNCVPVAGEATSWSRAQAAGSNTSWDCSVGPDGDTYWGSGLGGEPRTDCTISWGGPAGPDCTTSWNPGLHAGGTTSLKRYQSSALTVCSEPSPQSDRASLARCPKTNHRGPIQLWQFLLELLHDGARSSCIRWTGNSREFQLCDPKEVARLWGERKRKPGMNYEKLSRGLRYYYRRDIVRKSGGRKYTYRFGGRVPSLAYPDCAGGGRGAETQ
In short: as §1

[17] = molecular target: T11, ELF3 (Homo sapiens, UniProt P78545 1-371); settings: protein: recombinant; tags: N-terminal GST; dsDNA, one strand shown
T11 sequence: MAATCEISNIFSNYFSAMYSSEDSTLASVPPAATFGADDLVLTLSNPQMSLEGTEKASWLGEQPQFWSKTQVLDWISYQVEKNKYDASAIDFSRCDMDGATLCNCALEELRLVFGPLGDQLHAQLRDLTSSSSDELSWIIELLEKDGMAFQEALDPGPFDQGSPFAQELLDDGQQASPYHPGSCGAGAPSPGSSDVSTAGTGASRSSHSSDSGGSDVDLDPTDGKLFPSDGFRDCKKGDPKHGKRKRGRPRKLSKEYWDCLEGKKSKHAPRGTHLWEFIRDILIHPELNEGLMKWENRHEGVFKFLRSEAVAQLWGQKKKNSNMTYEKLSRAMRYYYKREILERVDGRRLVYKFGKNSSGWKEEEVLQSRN
In short: as §1

[18] = molecular target: CRX (Homo sapiens, UniProt O43186 1-299); settings: protein: recombinant; tags: N-terminal GST; dsDNA, one strand shown
In short: as §1

[19] = molecular target: ETV1 (Homo sapiens, UniProt P50549 1-477); settings: protein: recombinant; tags: N-terminal GST; dsDNA, one strand shown
In short: as §1

Sequence of SPIB (Q01892 whole entry): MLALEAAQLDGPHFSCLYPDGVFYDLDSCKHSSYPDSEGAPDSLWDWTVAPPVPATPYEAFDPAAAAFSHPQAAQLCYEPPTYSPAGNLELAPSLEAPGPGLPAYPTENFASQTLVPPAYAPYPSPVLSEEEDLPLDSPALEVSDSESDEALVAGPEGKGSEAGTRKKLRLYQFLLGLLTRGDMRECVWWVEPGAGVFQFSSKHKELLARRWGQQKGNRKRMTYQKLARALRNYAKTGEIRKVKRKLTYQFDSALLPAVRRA
Sequence of HSF1 (Q00613 whole entry): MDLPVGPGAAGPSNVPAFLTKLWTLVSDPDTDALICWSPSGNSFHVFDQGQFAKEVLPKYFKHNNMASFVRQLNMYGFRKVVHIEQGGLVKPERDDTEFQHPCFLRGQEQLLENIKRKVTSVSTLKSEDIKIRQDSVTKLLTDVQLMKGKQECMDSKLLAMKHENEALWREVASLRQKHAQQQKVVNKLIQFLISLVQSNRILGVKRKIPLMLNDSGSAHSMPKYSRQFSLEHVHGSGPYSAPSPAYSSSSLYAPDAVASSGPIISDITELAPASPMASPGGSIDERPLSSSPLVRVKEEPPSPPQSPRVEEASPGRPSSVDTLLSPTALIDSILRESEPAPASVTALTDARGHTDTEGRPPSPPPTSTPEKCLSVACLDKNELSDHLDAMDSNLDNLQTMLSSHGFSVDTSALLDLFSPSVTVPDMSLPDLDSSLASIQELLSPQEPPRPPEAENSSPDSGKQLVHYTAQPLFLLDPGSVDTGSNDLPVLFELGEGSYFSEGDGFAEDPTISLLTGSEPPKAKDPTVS
Sequence of ELF4 (Q99607 whole entry): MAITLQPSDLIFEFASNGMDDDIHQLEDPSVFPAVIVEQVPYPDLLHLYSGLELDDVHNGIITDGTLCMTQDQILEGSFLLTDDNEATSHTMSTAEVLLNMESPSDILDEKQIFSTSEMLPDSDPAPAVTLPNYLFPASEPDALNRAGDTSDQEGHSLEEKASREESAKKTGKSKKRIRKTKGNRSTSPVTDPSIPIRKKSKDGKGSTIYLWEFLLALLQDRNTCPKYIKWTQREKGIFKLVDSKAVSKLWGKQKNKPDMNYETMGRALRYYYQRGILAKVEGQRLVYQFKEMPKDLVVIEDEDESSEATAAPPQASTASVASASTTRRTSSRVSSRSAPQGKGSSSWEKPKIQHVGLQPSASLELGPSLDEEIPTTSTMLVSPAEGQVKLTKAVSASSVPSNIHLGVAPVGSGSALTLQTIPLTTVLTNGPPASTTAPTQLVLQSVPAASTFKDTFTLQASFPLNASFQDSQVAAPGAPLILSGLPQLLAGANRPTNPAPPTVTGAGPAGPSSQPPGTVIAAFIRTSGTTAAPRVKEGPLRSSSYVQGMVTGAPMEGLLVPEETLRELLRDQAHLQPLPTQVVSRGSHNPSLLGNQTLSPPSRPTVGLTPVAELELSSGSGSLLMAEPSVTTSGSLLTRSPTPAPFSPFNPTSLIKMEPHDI
Sequence of CRX (O43186 whole entry): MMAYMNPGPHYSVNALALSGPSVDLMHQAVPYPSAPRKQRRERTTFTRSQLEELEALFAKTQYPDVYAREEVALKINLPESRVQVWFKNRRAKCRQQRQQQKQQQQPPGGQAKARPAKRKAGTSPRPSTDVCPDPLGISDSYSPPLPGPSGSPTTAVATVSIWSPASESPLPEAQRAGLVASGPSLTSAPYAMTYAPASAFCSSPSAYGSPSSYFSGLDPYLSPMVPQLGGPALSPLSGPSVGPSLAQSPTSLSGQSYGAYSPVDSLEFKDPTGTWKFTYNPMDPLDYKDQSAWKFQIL
Sequence of ELF1 (P32519 whole entry): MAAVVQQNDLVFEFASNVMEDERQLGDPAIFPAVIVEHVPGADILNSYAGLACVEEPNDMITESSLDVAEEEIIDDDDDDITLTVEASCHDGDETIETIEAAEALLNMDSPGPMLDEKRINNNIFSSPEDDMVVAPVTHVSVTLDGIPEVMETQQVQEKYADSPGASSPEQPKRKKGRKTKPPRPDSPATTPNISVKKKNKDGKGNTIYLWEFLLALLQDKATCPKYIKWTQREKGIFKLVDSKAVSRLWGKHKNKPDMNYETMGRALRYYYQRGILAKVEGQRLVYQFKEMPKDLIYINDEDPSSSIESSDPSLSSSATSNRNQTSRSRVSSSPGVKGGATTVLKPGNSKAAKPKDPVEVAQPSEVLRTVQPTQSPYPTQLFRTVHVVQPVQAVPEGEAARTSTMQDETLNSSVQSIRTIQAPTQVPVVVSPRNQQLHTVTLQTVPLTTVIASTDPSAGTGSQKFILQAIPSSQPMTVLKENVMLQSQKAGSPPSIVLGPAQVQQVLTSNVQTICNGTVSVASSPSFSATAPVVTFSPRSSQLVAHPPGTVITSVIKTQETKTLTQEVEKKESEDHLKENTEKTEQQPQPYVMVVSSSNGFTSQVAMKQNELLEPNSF
Sequence of ETV5 (P41161 whole entry): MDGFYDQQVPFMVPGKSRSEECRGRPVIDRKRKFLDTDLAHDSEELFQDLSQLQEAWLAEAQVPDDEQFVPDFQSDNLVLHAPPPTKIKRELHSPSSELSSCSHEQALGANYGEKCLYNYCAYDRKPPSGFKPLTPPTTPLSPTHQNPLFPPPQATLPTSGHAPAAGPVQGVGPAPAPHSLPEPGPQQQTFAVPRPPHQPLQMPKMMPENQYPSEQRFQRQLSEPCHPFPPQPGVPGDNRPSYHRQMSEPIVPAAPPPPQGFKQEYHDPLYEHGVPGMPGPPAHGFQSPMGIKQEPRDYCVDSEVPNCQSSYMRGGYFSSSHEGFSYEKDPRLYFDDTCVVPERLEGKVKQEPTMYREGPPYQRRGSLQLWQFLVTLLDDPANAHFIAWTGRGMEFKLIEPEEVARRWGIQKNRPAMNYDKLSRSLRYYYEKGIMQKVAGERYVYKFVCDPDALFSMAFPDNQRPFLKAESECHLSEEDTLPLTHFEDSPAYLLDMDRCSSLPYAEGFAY
Sequence of ETV1 (P50549 whole entry): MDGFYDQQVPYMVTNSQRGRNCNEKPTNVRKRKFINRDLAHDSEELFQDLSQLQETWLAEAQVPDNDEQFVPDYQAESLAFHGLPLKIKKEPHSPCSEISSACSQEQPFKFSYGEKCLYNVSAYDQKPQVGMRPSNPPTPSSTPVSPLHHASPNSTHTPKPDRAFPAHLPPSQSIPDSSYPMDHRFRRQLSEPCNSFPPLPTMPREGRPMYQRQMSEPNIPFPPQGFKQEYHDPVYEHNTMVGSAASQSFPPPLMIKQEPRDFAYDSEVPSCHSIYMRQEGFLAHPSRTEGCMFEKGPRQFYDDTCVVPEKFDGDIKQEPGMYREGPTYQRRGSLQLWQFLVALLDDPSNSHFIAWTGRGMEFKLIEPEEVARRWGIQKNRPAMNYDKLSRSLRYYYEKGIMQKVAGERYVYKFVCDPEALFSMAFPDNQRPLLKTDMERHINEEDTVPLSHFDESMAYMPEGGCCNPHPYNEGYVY

In the case of TTGCCT, the binding signal [1] is reported as 1.16 fold enrichment (6-mer frequency, TF over GST control), the binding signal [2] is reported as 1.18 fold enrichment (6-mer frequency, TF over GST control) and the binding signal [3] is reported as 1.15 fold enrichment (6-mer frequency, TF over GST control). The binding signal [4] was 1.17 fold enrichment (6-mer frequency, TF over GST control), the binding signal [5] was 1.21 fold enrichment (6-mer frequency, TF over GST control) and the binding signal [6] was 1.13 fold enrichment (6-mer frequency, TF over GST control). For the same sequence, the binding signal [7] was 1.15 fold enrichment (6-mer frequency, TF over GST control), the binding signal [8] was 1.25 fold enrichment (6-mer frequency, TF over GST control) and the binding signal [9] was 1.3 fold enrichment (6-mer frequency, TF over GST control). The binding signal [10] was 1.19 fold enrichment (6-mer frequency, TF over GST control), the binding signal [11] was 1.22 fold enrichment (6-mer frequency, TF over GST control) and the binding signal [12] was 1.13 fold enrichment (6-mer frequency, TF over GST control). The binding signal [13] was 1.42 fold enrichment (6-mer frequency, TF over GST control), the binding signal [14] was 1.29 fold enrichment (6-mer frequency, TF over GST control) and the binding signal [15] was 1.2 fold enrichment (6-mer frequency, TF over GST control). The binding signal [16] was 1.19 fold enrichment (6-mer frequency, TF over GST control), the binding signal [17] was 1.42 fold enrichment (6-mer frequency, TF over GST control) and the binding signal [18] was 1.16 fold enrichment (6-mer frequency, TF over GST control). The binding signal [19] was 1.37 fold enrichment (6-mer frequency, TF over GST control).
